In PubChem BioAssay (NCI):
Compounds without any hit were thinned out: in the full panel of roughly 83,000, 20% have a hit.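 Cell lines were cultured in 96-well plates, exposed to a single compound concentration, and assessed for percent growth 48 hours later.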 A number with no mark means an inactive call. Calls of active or inactive are those of the source. Rule for the calls: active = growth percent below 10; inactive = the rest.

How the values were obtained:
Assay in all cases: NCI-60 one-dose screen, 48 h (100 = growth as untreated, 0 = no growth, -100 = all killed)
Details in all cases: 10 µM unless noted
[1] = system: RPMI-8226 leukemia
[2] = system: OVCAR-5 ovarian
[3] = system: OVCAR-4 ovarian
[4] = system: SK-OV-3 ovarian
[5] = system: IGROV1 ovarian
[6] = system: OVCAR-3 ovarian
[7] = system: HS 578T breast
[8] = system: NCI/ADR-RES ovarian
[9] = system: T-47D breast
[10] = system: OVCAR-8 ovarian

SMILES	growth [1]	growth [2]	growth [3]	growth [4]	growth [5]	growth [6]	growth [7]	growth [8]	growth [9]	growth [10]
OC1CCN(CCCOc2c3ccc(Cl)cc3nc3c2oc2ccccc23)CC1	-15.1% (active)	-4.92% (active)	1.3% (active)	7.92% (active)	-18% (active)	0.661% (active)	-6.78% (active)	6.48% (active)	11%	
O=c1/c(=C\c2ccc(-c3ccccc3)o2)sc2nc(-c3ccccc3)nn12	102%	104%	107%	105%	103%		95.4%	101%	92.9%	
CC(C)NC(=O)c1cc(-c2ccc(NC(=O)Nc3ccc(N4CCOCC4)c(C(F)(F)F)c3)cc2)nc2cccnc12	14.3%	88.1%	71.7%		66.9%		9.42% (active)	78.4%	64.2%	63.7%
COc1cc(/C=C/C(=O)c2ccccc2)ccc1Oc1nc(NCCO)nc(N2CCOCC2)n1	54.5%	108%	109%	99.3%	100%	124%	98%	107%	93.6%	
O=C(CN1C(=O)/C(=C/c2ccccc2)SC1=S)N1CCOCC1	89.6%	97.6%	109%	95.4%	97.4%	115%	106%	106%	77.9%	
CC(C)(O)c1cncc(-c2ccc3ncnc(N4CCc5cc(F)c(Cl)cc54)c3c2)c1	6.02% (active)	25.9%	20.2%	1.96% (active)	-35.7% (active)	5.16% (active)	-8.48% (active)	31.1%	4.63% (active)	
COc1cc(/C=C/C(=O)c2ccc(F)cc2)ccc1Oc1nc(NCCO)nc(N2CCOCC2)n1	-1.38% (active)	98.8%	88.4%	113%	70.6%	98.8%	83.8%	78.9%	96.5%	
Nc1c(C(=O)c2ccc(Br)cc2)oc2nc(-c3cnccn3)cc(-c3cccs3)c12	99.8%	112%	96.3%	98.6%	97.4%	108%	101%	102%	91.4%	
Nc1cc(-c2c[nH]c3ccc(Cl)cc23)nc2cc(-c3c[nH]c4ccc(Cl)cc34)nn12	59.4%	59.7%	58.6%	119%	41.7%	75.9%	74.3%	60.4%	51.6%	
COc1ccc(N/N=C/c2c(-c3ccc(S(C)(=O)=O)cc3)nc3ccccn23)cc1	32.2%	67.4%	42.1%	62.2%	51.9%		62.4%	34%	26.2%	
COc1ccc(-c2nc3ccc(-c4nnc(SCC(=O)Nc5ccc(C(C)=O)cc5)o4)cc3[nH]2)cc1	97.1%	107%	109%	118%	107%	138%	96.8%	118%	105%	
COc1cc(/C=C/C(=O)c2cc(OC)c(OC)c(OC)c2)ccc1Oc1nc(NCCO)nc(N2CCOCC2)n1	-24.9% (active)	18.3%	20%	7.04% (active)	1.1% (active)	-3.03% (active)	7.51% (active)	64.5%	19.2%	
O=C1[C@H]2Cc3c([nH]c4ccccc34)[C@@H](c3ccc(Br)cc3)N2C(=O)CN1C1CCN(Cc2ccccc2)CC1	3.9% (active)	65%	48.3%		18.7%	68.1%	36.7%		19.3%	41.6%
COc1ccccc1C(=O)CSc1nc(Nc2ccc(S(N)(=O)=O)cc2)c2ccccc2n1	90.8%	90.8%	86.6%		95.5%	107%	96.9%	106%	89.6%	
Cc1c(Nc2nnc(SCC(=O)Nc3sc4c(c3C#N)CCCC4)s2)c(=O)n(-c2ccccc2)n1C	96.7%	114%	108%	120%	104%	99.1%	109%	99.5%	97.3%	
CCN1CCN(/C(=N\c2sc(-c3ccccc3)nc2-c2ccccc2)c2ccccc2)CC1	57.7%	91.8%	31.8%	99.5%	92.9%	87.2%	92.2%	82.1%	63.7%	
N=C1CC(=O)NN1C(=O)CSc1nc2sc3c(c2c(=O)n1-c1ccc(Cl)cc1)CCCC3	102%	104%	103%	98.2%	94.5%	122%	94.5%	115%	83.8%	
COc1cc2nc(-c3ccc(Cl)cc3)cc(OCCCNCC3CCCO3)c2cc1OC (stereo not given)	8.63% (active)	50.1%	79.4%	88.4%	33.7%	87.7%	76.6%	46.8%	77.1%	
COc1ccc(C(=O)c2cc(C(=O)/C=C/c3c(Cl)cccc3Cl)c3cc(C)ccn23)cc1	92.6%	102%	106%		95.9%	103%	95.7%		91.7%	100%
NS(=O)(=O)c1cccc(Nc2nc(SCC(=O)c3ccc([N+](=O)[O-])cc3)nc3ccccc23)c1		108%	43%	73.5%	16.6%	36.5%	65.6%	72.7%	10.8%	24.1%
Cc1cc2nc3c4cc(Cl)ccc4n(CC(=O)NCCN(C)C)c3nc2cc1C	-27.3% (active)	-16.7% (active)	95.7%	106%	56.2%	96.7%	71.9%	55.4%	82%	
COc1cc2cc(Oc3ccc(NC(=O)c4cccc(C(F)(F)F)c4)cc3)c(C)nc2cc1OCCN1CCCCC1	-10.4% (active)	98.7%	68.1%	101%	81.5%		70%	75.4%	-25.8% (active)	
CN(C)CCCOc1c2ccccc2nc2c1oc1ccc(Cl)cc12	-20.8% (active)	12.4%	17.3%	20.5%	-5.97% (active)	22%	25.7%	3.58% (active)	31.2%	
CC(=O)Nc1cc(F)cc(-c2ccc3[nH]cc(-c4ccccc4)c3n2)c1	5.72% (active)	27.4%	42.4%	13.6%	25.7%	32.5%	10.5%	33.5%	26.8%	
COc1ccc(COc2ccc(/C=C3/C(=O)Nc4cc(Cl)ccc43)cc2)cc1	89.9%	96.2%	93.5%	107%	92.4%	102%	89%	94.4%	90.2%	
Cc1ccc2ccc3ccc(C)nc3c2n1.Cc1ccc2ccc3ccc(C)nc3c2n1.Oc1c(Cl)cc(Cl)c2ccc(CN3CCCCC3)nc12.[Ru]	-46% (active)	-72% (active)	-45.8% (active)	-72.6% (active)	-58.4% (active)	-95.3% (active)	-42.4% (active)	-24.4% (active)	-55.8% (active)	
N#Cc1ccc(/C=N/NC(=O)c2[nH]c3ccc(Br)cc3c2-c2ccccc2)s1		54.5%	54.6%	22.6%	17.3%	33.3%	23.3%	9.75% (active)	58.8%	2.33% (active)
Cc1cc2nc3c4cc(Cl)ccc4n(CC(=S)NCCN(C)C)c3nc2cc1C		-42.6% (active)	-24.1% (active)	-16.4% (active)	-74% (active)	-47% (active)	51.4%	-56.4% (active)	61.7%	-66.9% (active)
